Compounds with a hit are over-represented: about 0.33% of the library has one in this group of screens.
FXIa inh: blocks human coagulation factor XIa activity. inhibition, % at 10 µM. actives 0.3% (n = 33,000). purified human FXIa, fluorogenic AMC substrate cleavage. P03951;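 active means inhibition above 40% in the primary screen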;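 further: 0% = enzyme without compound and 100% = blank wells lacking enzyme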
FXIIa single: blocks human coagulation factor XIIa activity | inhibition, % at 10 µM | AID 701 | purified human FXIIa, AMC substrate fluorescence, 2 h | actives 0.2% (n = 33,000); in the data active means inhibition above about 30%;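 further: 0% = enzyme with vehicle only and 100% = no enzyme blank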
Target sequence (P00748 20-372 limits assumed): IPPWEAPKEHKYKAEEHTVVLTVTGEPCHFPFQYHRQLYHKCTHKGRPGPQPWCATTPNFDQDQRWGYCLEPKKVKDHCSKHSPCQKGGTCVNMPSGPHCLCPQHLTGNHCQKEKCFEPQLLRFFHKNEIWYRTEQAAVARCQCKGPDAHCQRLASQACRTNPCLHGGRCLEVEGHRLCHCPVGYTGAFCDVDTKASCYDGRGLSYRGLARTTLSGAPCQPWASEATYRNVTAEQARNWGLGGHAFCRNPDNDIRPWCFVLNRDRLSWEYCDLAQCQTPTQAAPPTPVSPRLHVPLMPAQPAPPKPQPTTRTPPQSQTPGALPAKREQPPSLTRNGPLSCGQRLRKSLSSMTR
Target sequence (P00748 373-615 limits assumed): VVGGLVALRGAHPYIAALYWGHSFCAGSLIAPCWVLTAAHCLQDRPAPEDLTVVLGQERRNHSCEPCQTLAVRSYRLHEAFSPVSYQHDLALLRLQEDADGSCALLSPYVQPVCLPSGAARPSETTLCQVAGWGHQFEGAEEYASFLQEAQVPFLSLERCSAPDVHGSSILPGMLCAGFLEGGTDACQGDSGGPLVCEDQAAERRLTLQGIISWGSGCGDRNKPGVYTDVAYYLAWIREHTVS
* marks the source's active call; other numbers are inactive results; . = not tested or not shown.

SMILES	FXIa inh	FXIIa single
CC1=C(C(=O)OC(C)C)C(c2coc3ccccc3c2=O)C2=C(CCCC2=O)N1 (stereo unspecified)	50*	7
Cc1c(NC(=O)c2cnn3c2NC(c2ccco2)CC3C(F)(F)F)c(=O)n(-c2ccccc2)n1C (stereo unspecified)	-2	3
O=C(C1CCN(S(=O)(=O)c2ccccc2)CC1)N1CCOCC1	3	-2
Cc1ccc(C)c2c1[nH]c1ccc([N+](=O)[O-])cc12	16	-8
COc1ccc(OCCSc2ncn[nH]2)cc1	43*	-15
COc1ccc(-c2nc(N)n(C(C)=O)n2)cc1	-2	27
CC1=CC(=O)C(C(C)C)=C/C1=N/OC(=O)c1cccc([N+](=O)[O-])c1	7	-2
CCc1ccc(CC2S/C(=C(\C#N)C(C)=O)NC2=O)cc1 (stereo unspecified)	49*	7
COc1ccc(C2(CNC(=O)Cc3ccc(OC)c(OC)c3)CCOCC2)cc1	-12	10
Cc1nc(Nc2ncc3c(n2)CCCC3=O)nc2ccccc12	5	2
Cc1cc(Cl)c(S(=O)(=O)N2CCN(c3ccc(F)cc3)CC2)cc1OCC(=O)NC1CCCCC1	19	-4
COC(=O)CSc1nnc(C)n1-c1cccc(OC)c1	43*	1
COc1ccc(Cn2nnnc2C(c2ccccc2Cl)N2CCC(C(N)=O)CC2)cc1 (stereo unspecified)	45*	2
CCCSc1ncc(Cl)c(C(=O)Nc2ccc(S(=O)(=O)N3CC(C)OC(C)C3)cc2)n1 (stereo unspecified)	18	5
N#Cc1cc2c(nc1SCC(=O)Nc1sc3c(c1C#N)CCC3)CCCCCC2	-5	7
Cc1ccc(-c2n[nH]c(=O)c3ccccc23)cc1S(=O)(=O)N(C)CCO	18	-13
N#CCCn1nc(-c2ccccc2)cc1Nc1ccccc1NC(=O)c1cccs1	11	1
Cc1nc2nc(C)c(CCC(=O)O)c(C)n2n1	14	-10
CC1CCc2c(C(=O)Oc3cccc(-n4cnnn4)c3)csc2C1 (stereo unspecified)	0	9
CC(=O)Oc1cc(OC(C)=O)c2c(C)cc(=O)oc2c1	-4	-1
CCCC(CCC)C(=O)Nc1c[nH]c(=O)[nH]c1=O	-2	13
Cc1ccc(C)c(N2CCN(C(=O)Cn3c(=O)[nH]c4ccsc4c3=O)CC2)c1	1	8
Cc1ccc2c(c1)-c1c(ssc1=S)C(C)(C)N2C(=O)c1ccco1	7	8
O=C(CCCN1C(=O)c2ccccc2C1=O)NCC1CCCO1 (stereo unspecified)	44*	-11
COc1ccc(S(=O)(=O)N2CCC(C(=O)N3CCc4ccccc4C3)CC2)cc1Cl	61*	7
SMILES	FXIa inh	FXIIa single
COc1ccc(OCC(=O)Nc2cc(-c3nn(C)c(=O)c4ccccc34)ccc2OC)cc1	42*	11
c1ccc(-c2ncnc3cc4n(c23)CCC4)cc1	0	5
COC(=O)c1cc(S(=O)(=O)n2nc(C)c(Br)c2C)c(Cl)cc1Cl	4	2
Cc1ccc(S(=O)(=O)NC2(C(=O)O)CCCCC2)cc1	-3	16
CCOC(=O)c1[nH]c2ccc(OC)cc2c1NC(=O)CN1CCc2ccccc2C1	-6	0
O=C(c1ccc2c(c1)OCO2)N1CCN(c2ccc(F)cc2)CC1	4	33*
Cc1cc(OC(=O)c2ccco2)c2c(C)cc(=O)oc2c1	44*	31*
CN(CC(=O)O/N=C(\N)c1ccc([N+](=O)[O-])cc1)S(=O)(=O)c1ccccc1	33	-13
O=C(Oc1cccc2cccnc12)c1ccco1	-5	10
O=C(Oc1ccc(Cl)c2cccnc12)c1ccco1	7	37*
Cc1ccc(NC(=O)CCn2cccc2)cc1	44*	3
Cc1cc(C(=O)OCC(=O)NCCC(C)C)c2ccccc2n1	-6	5
O=C(Oc1nsnc1N1CCOCC1)c1ccccc1	66*	63*
O=C(c1ccc(F)cc1)N1CCN(C(=O)c2cccnc2)CC1	50*	10
CCOc1cc(S(=O)(=O)N(Cc2ccccc2)Cc2ccccc2)c(OCC)cc1-n1cnnn1	45*	2
CCOC(=O)c1ccc(CC2S/C(=C(\C#N)C(C)=O)NC2=O)cc1 (stereo unspecified)	3	13
COc1ccc(S(=O)(=O)N2CCC(C(=O)NC3CC3)CC2)cc1Cl	-1	-1
Cc1ccc(NC(=O)CCn2cccc2)cc1C	-5	6
Cc1sc2c(c1C)c(=O)nc1scc(C)n12	-5	1
O=C(Oc1cccc(-n2cnnn2)c1)c1ccco1	45*	47*
Cn1cc(C(=O)NCN2CCCCC2)c2ccccc21	2	1
C=CCNC(=S)N/N=C(\C)c1ccccn1	-7	1
Cc1ccc(NS(=O)(=O)c2ccc(OCC(=O)N3CCOCC3)cc2)cc1	99*	8
Cc1ccc(NC(=O)c2ccco2)c(NC(=O)Cc2cccs2)c1	-7	3
COc1ccc(OC(C)C(=O)N2CCC(C)CC2)cc1 (stereo unspecified)	-7	4
SMILES	FXIa inh	FXIIa single
Cc1cc(C)c2nc(C(F)(F)F)nc(NCCCN3CCOCC3)c2c1	-1	-1
O=C(O)c1cn(-c2ccccc2)nc1-c1cccnc1	2	-1
CN(C)S(=O)(=O)n1ccnc1	-6	1
Cc1ccccc1C(=O)Nc1nc2n(n1)C(c1ccccc1)CC(=O)N2 (stereo unspecified)	-7	-4
Cc1nc2cccc(C)n2c(=O)c1Cl	0	7
O=C(c1ccccc1)N1CCN(C(=O)c2ccccc2)CC1	-1	3
O=C(Nc1ccc(N2CCN(C(=O)c3ccccc3)CC2)cc1)c1ccc2c(c1)OCO2	36	.
C=CCNC(=S)NNC(=O)C(CCCC)CC(C)(C)O (stereo unspecified)	-2	-3
COc1cccc(CNC(=O)C2CCCN(S(=O)(=O)c3c(C)[nH]c(=O)[nH]c3=O)C2)c1 (stereo unspecified)	5	7
Cc1cc(=O)[nH]c(-n2[nH]c(C)cc2=O)n1	48*	3
Cc1ccc(C(=O)ONc2ccc(N=NC(=O)c3ccccc3O)cc2)cc1	43*	15
COC(=O)c1sc(NC(=O)CC(C)C)c(C(=O)OC)c1C	43*	6
CCc1ccccc1NC(=O)Cn1nc(C(F)(F)F)c2c1CCC2	-3	1
Cc1ccccc1-c1nc(CN2CCC(C(=O)NCc3cccs3)CC2)c(C)o1	10	1
Cc1c(C2N3CC4(C)CN2CC(C)(C3)C4=O)c2ccccc2n1C (stereo unspecified)	5	4
COc1ccc(-c2nn(C)c(=O)c3ccccc23)cc1NC(=O)Cn1nc(-c2ccccc2)c2ccccc2c1=O	-5	1
CC(=O)Oc1cc2oc(=O)cc(C)c2cc1OC(C)=O	0	-1
Clc1ccccc1C(c1nnnn1Cc1ccco1)N1CCN(Cc2ccco2)CC1 (stereo unspecified)	-2	4
COc1ccc(C(C)=O)cc1CSCCC#N	17	-7
Cc1ccc(NC(=O)C2(S(=O)(=O)c3ccc(C)cc3)CC2)cc1	0	30*
CC(C)C(=O)N1CCC(CN=CC2=C(O)CC(C)(C)CC2=O)CC1	-13	4
Cc1cccc(OCc2nc(C)cc(=O)[nH]2)c1	-2	3
Cc1c(NC(=O)c2cc3ccccc3o2)c(=O)n(-c2ccccc2)n1C	57*	7
O=C(Oc1ccc(OC(=O)N2CCOCC2)cc1)c1ccccc1	6	1

Screening results deposited in PubChem by PCMD.
